These results are taken from PubChem BioAssay (Tox21).

“And” between values parts separate entries of the source, which are not always exact repeats. Equal entries are not always repeated. Inconclusive results are not listed. Where a call stands in place of a potency, no number is given. The source made the active and inactive calls. The call rests on the fitted dose curve; in most records, active means well fitted cell-killing curve with a large enough effect in the repeat runs; inconclusive means weak or mixed curves, or effect the other way; inactive means flat fitted curve, though single readings scatter.
Potency means the concentration at half of the fitted maximal effect.

A short description of the experiment: qHTS assay to identify small molecule that activate the aryl hydrocarbon receptor (AhR) signaling pathway - cell viability counter screen (AID 743086). Further: nearly all actives have a fitted effect of over 45% in size. Particulars: HepG2-AhR-luc viability, CellTiter-Fluor, 24 h; series mostly up to 70.3 µM. An excerpt: U.S. Tox21 Program National Center for Advancing Translational Sciences [NCATS] NIH Chemical Genomics Center [NCGC] U.S. Environmental Protection Agency [EPA] National Institutes of Environmental Health Sciences [NIEHS] National Toxicology Program [NTP] U.S. Food and Drug Administration [FDA] Tox21 Assay overview: The Aryl hydrocarbon Receptor (AhR), a member of the family of basic helix-loop-helix transcription factors, is crucial to adaptive responses to environmental changes. AhR mediates cellular responses to environmental pollutants such as aromatic hydrocarbons through induction of phase I and II enzymes but also interacts with other nuclear receptor signaling pathways A cell based HepG2-AhR-luc assay (HG2L7.5c1 cell line, developed by Dr. Michael S. Denison, University of California at Davis) was used to assess the activation of AhR. HepG2 (human hepatocellular carcinoma) cells were stably transfected with an Ah receptor-responsive firefly luciferase reporter gene plasmid containing 20 dioxin responsive elements and luciferase reporter gene. Increased luciferase activity can be used to identify the compounds that induce AhR activation. The cytotoxicity of the compounds screened against the HepG2-AhR-luc cell line was tested in parallel by measuring the cell viability using CellTiter-Fluor assay in the same wells.
Tox21 Assay Protocol Summary: 4000 cells in 5 uL/well were dispensed into white wall/solid bottom 1536-well plates using a Multidrop Combi (Thermo Fisher Scientific Inc., Waltham, MA) dispenser. After the assay plates were incubated at 37C for 5 h, 23 nL of compound or DMSO vehicle was transferred to the assay plates by a pintool station (Kalypsys, San Diego, CA). The plates were incubated at 37C for 24 hr. For cell viability measurement, 1 ul/well of CellTiter-Fluor reagent (Promega, Madison, WI) was added into the assay plates using a Flying Reagent Dispenser (FRD) (Aurora Discovery, CA),and then the assay plates were incubated at 37C for 30 min. The fluorescence intensity in the plates was measured using a ViewLux plate reader (PerkinElmer, Shelton, CT), followed by the addition of 4 uL of ONE-Glo Luciferase Assay reagent (Promega) using an FRD (Aurora Discovery). After the assay plates were incubated at room temperature for 30 min, luminescence intensity was measured using a ViewLux plate reader (Perkin Elmer).
On the technique in general: Quantitative high-throughput screening tests each substance at several concentrations.
For `c1coc(CNc2ncnc3nc[nH]c23)c1`, the Potency entry was “inactive”. As for `CC1CCC(CO)CC1` (stereo not given), the Potency entry is “inactive”.

With `CC(C)CC(C)(N)C#N` (stereo not given), the Potency result was “inactive”. The result for `CC1=CCC(O)(C(C)C)CC1` (stereo not given) reads “inactive”.

`OCCCCCO`: the Potency entry is “inactive”. As for `CCN(C=O)CC`, the entry is “inactive”; as for `CC(C)(CCC(=O)O)C(=O)O`, “inactive”. As for `[K+]`, the entry is “inactive”; as for `CCC(C(=O)NC(=O)NC(C)=O)c1ccccc1` (stereo not given), “inactive”; as for `COc1cc2c(cc1OC)-c1cc3ccc(OC)c(OC)c3c[n+]1CC2`, “inactive”. Consider `CC(C)(C)C(=O)c1ccccc1`, for which the Potency result is “inactive”. As for `O=S(=O)(O)c1cccc2c(S(=O)(=O)O)cccc12`, the Potency entry was “inactive”. For `CCCCCCCCCCOc1cc2c(=O)c(C(=O)OCC)c[nH]c2cc1OCC`, the Potency entry is “inactive”.

With `CNCCO`, the Potency result is “inactive”.

For `C[N+](C)(C)CCCCCCCCCC[N+](C)(C)C`, the Potency entry was “inactive”. The result for `CCOC(=O)c1cnc2c(cnn2CC)c1NN=C(C)C` reads “inactive”; that for `NC(=O)N[C@@H](CCC(=O)O)C(=O)O`, “inactive”; that for `C[N+](C)(CCOc1ccccc1)Cc1cccs1`, “inactive”.

With `CC1=C(C/C=C(\C)CCC[C@H](C)CCC[C@H](C)CCCC(C)C)C(=O)c2ccccc2C1=O`, the Potency result is “inactive”. The result for `COc1cc(C(=O)NCc2ccc(OCCN(C)C)cc2)cc(OC)c1OC` reads “inactive”; that for `COc1ccnc(CS(=O)c2nc3cc(OC(F)F)ccc3[nH]2)c1OC` (stereo not given), “inactive”; that for `c1ccc(CCc2ccccc2)cc1`, “inactive”. For the compound `C=COCC1CCC(COC=C)CC1` (stereo not given), the Potency result was “inactive”.

As to `C=CCOCC(O)CO` (stereo not given), the Potency result is “inactive”.

Turning to `NC(=O)N1c2ccccc2CC(=O)c2ccccc21`, the Potency result was “inactive”. `CC(C)CCCO`: the Potency entry was “inactive”. As for `COc1cc(C(=O)OC(COCCC(C)C)CN2CCOCC2)cc(OC)c1OC` (stereo not given), the entry is “inactive”; as for `O=C(c1ccccc1)C1(O)CCCCC1`, “inactive”. As for `C=COC(=O)C(C)(CC)CCC(C)C` (stereo not given), the entry is “inactive”; as for `CC(C)C1CCC(O)CC1` (stereo not given), “inactive”. Take `CC(=O)O[C@@]12CO[C@@H]1C[C@H](O)[C@@]1(C)C(=O)[C@H](O)C3=C(C)[C@@H](OC(=O)[C@H](O)[C@@H](NC(=O)OC(C)(C)C)c4ccccc4)C[C@@](O)([C@@H](OC(=O)c4ccccc4)[C@H]21)C3(C)C`: the Potency is 33.5 µM (active) and 26.6 µM (active). The result for `CC(C)COC(=O)c1ccc(N)cc1` reads “inactive”; that for `CCC(=O)OCc1ccccc1`, “inactive”. As for `CC(=O)Nc1ccc(OCC(O)CNC(C)C)cc1` (stereo not given), the entry is “inactive”; as for `CC(=O)N1C[C@H](O)C[C@H]1C(=O)O`, “inactive”.

Turning to `CC1=NS(=O)(=O)c2cc(Cl)ccc2N1`, the Potency result was “inactive”. As for `COc1ccccc1OCC1CNC(=O)O1` (stereo not given), the entry is “inactive”; as for `CC(C)C(=O)OC(=O)C(C)C`, “inactive”; as for `CCN1C=CN(C)C1C` (stereo not given), “inactive”. As for `Clc1cc(Cl)c(Cl)nc1Cl`, the entry is “inactive”.
